# The source made the active and inactive calls.
# Key:
# [1] = test system: PRMT1 (protein arginine N-methyltransferase 1); assay: small molecules binding arginine methyltransferase PRMT1 – biochemical, small-molecule microarray, 635 nm fluorescence, primary screen (AID 1088); conditions: higher = more signal;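 further: binding of Prmt1 protein to compounds spotted on small-molecule microarray slides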
# [2] = growth effects on S. cerevisiae YJM789 – YJM789 clinical isolate, OD600, 24 h, basal, primary screen (AID 1089); conditions: higher = more signal, called active from +8 up or from −8 down;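 further: growth of clinical yeast isolate S. cerevisiae YJM 789 seeded 1000 cells per well; test concentration not given here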
# [3] = S. pombe growth modifiers, basal conditions – strain 972, OD600, 24 h, no modulator, primary screen (AID 1090);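 further: basal condition with compound alone and no growth modifier present; test concentration not given here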; conditions: S. pombe 972 growth, higher = more signal, called active from +8 up or from −8 down
# [4] = budding yeast growth modifiers under rapamycin – strain BY4716, OD600, 96 h, primary screen (AID 1091); further: test concentration not given here; conditions: S. cerevisiae BY4716 + rapamycin, higher = more signal, called active from +8 up or from −8 down
# [5] = target: Torsin-1A-interacting protein 2 (Homo sapiens) (UniProt Q8NFQ8); assay: small molecules binding lysate-expressed LULL1 – cell lysate, human LULL1 lysate, 635/667 nm fluorescence, primary screen (AID 1092); conditions: small-molecule microarray, hLULL1 lysate binding, 635 nm fluorescence; higher = more signal;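 further: probe is lysate of COS7 cells overexpressing human LULL1; score merges per-feature 667 nm fluorescence with signal-to-noise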
# [6] = optical density change of DRC41 E. coli – strain DRC41, OD650, 24 h, E. coli filamentation project, primary screen (AID 1093);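 further: MC1000 strain lacking acrAB efflux and sulA so SOS filamentation is blocked; test concentration not given here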; conditions: E. coli DRC41 growth, higher = more signal, called active from +8 up or from −8 down
# [7] = probe aLefty2 binding to arrayed compounds – biochemical, biotinylated probe, 635/667 nm fluorescence, primary screen (AID 1094); conditions: small-molecule microarray, higher = more signal;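 further: score merges spot fluorescence near 667 nm with spot signal-to-noise ratio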
# [8] = test system: Noggin (protein binding on small-molecule microarray); assay: small molecules binding Noggin protein – biochemical, 635/667 nm fluorescence, primary screen (AID 1095); conditions: 635 nm fluorescence, higher = more signal;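 further: score merges 667 nm feature fluorescence with signal to noise over triplicate slides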
# [9] = target: Neurogenic locus notch homolog protein 3 (Homo sapiens) (UniProt Q9UM47); assay: small molecules binding NOTCH3 protein – biochemical, 635/667 nm fluorescence, primary screen (AID 1096); conditions: small-molecule microarray, 635 nm fluorescence, higher = more signal
# [10] = probe aEGFR binding to arrayed compounds – biochemical, biotinylated probe, 635/667 nm fluorescence, primary screen (AID 1097); conditions: small-molecule microarray, higher = more signal;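 further: probe is a biotinylated anti-EGFR antibody binding compounds printed on slides; score combines fluorescence near 667 nm and signal to noise of each spot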
# Sequence of Neurogenic locus notch homolog protein 3 (Homo sapiens) (Q9UM47 whole entry, looked up): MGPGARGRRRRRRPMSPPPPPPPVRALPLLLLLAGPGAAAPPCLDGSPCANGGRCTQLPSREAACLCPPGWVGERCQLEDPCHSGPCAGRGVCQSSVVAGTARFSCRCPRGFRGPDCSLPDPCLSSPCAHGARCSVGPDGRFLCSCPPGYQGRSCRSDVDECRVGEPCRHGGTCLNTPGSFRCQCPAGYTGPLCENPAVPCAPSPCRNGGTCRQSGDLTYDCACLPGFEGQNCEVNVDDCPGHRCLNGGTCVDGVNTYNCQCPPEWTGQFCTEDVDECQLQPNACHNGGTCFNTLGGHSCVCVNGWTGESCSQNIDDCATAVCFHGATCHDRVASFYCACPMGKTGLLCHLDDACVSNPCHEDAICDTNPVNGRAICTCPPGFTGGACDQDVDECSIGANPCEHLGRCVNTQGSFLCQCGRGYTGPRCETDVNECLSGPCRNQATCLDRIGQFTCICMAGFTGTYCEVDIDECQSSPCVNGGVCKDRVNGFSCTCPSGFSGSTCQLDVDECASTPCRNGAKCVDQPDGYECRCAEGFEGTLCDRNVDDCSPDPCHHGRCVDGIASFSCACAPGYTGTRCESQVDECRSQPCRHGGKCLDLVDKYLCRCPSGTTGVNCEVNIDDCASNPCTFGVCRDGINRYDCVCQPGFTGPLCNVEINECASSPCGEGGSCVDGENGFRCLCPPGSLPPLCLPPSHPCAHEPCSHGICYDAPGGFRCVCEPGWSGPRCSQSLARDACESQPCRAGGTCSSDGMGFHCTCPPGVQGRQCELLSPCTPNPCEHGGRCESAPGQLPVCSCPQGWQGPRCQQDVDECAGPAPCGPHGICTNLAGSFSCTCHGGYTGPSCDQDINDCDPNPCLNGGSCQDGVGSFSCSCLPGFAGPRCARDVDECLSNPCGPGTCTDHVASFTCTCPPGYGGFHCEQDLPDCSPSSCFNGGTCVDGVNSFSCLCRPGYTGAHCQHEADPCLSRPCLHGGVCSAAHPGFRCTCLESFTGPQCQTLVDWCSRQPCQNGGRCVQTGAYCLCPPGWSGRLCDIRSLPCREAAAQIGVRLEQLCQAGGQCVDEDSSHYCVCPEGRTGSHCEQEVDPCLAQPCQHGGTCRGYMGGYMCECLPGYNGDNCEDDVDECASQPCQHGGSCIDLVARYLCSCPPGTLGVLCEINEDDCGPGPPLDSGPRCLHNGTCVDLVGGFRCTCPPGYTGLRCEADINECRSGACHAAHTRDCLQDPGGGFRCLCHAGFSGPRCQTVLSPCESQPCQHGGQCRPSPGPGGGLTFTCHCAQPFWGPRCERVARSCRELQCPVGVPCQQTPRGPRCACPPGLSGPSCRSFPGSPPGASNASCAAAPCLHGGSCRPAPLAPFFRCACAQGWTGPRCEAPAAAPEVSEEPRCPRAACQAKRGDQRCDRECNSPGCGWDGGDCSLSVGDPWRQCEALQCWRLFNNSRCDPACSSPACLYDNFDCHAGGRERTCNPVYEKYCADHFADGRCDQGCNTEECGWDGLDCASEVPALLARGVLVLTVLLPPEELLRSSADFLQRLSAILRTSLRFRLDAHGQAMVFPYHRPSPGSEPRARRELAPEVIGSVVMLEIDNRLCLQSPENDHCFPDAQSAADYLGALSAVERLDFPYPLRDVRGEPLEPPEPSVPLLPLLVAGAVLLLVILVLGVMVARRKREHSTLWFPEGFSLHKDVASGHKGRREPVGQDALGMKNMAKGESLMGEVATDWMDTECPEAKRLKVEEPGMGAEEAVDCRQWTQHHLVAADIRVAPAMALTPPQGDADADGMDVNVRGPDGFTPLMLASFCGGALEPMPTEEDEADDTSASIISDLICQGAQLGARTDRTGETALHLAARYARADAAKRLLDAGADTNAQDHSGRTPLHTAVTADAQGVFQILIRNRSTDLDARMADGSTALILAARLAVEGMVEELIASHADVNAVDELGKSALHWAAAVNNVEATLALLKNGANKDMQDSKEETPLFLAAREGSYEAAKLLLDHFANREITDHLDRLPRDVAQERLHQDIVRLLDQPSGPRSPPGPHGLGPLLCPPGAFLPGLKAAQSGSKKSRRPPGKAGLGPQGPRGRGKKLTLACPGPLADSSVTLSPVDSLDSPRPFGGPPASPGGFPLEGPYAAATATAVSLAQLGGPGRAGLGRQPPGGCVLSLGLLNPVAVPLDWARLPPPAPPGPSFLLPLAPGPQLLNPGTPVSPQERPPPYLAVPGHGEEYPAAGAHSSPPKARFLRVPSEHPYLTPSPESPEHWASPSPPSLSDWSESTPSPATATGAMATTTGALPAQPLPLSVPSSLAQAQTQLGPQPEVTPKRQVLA
# Sequence of Torsin-1A-interacting protein 2 (Homo sapiens) (Q8NFQ8 whole entry, looked up): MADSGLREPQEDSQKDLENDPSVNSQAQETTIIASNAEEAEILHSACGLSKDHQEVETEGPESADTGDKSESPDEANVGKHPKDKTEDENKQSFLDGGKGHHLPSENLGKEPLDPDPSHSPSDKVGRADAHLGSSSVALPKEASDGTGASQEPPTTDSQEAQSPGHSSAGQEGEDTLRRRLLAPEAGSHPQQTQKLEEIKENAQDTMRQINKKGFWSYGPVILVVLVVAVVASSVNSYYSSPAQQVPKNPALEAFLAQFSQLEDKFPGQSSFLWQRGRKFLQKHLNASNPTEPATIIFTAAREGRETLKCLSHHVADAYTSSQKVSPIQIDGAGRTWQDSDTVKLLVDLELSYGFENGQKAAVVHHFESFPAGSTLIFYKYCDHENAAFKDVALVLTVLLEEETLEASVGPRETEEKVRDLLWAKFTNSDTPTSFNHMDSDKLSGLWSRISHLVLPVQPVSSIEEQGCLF
Compound,composite z-score [1],z-score [2],z-score [3],z-score [4],composite z-score [5],z-score [6],composite z-score [7],composite z-score [8],composite z-score [9],composite z-score [10]
CCOC(=O)[C@H](CC(C)C)NC(=O)CCC1CC(OC(=O)NCc2ccc3c(c2)OCO3)CC2(CCCC(COC(=O)NCc3cccc(C(F)(F)F)c3)O2)O1 (stereo not given in full),0.312,0.518 (inactive),0.486 (inactive),1.29 (inactive),0.851,-0.772 (inactive),-0.154,0.184,0.082,-0.171
CCOC(=O)[C@H](CC(C)C)NC(=O)CCC1CC(OC(=O)NCCc2ccc(F)cc2)CC2(CCCC(COC(=O)NCCC(C)C)O2)O1 (stereo not given in full),0.201,0.0312 (inactive),1.12 (inactive),1.08 (inactive),1.51,-0.917 (inactive),-0.107,0.456,-0.496,-0.0778
CC(CCN1CCCc2nc(C)c(C)cc21)=NO[C@@H](C)c1cc(-c2c(C)cc(C)cc2C)no1,0.684,0.0024 (inactive),-2.18 (inactive),-0.381 (inactive),1.33,1.74 (inactive),-0.0512,0.308,0.635,-0.0873
O=C1CCCC=C1C(CCc1ccccc1)OC(=O)c1ccc(Br)cc1 (stereo not given),-0.429,-0.596 (inactive),-2.94 (inactive),-2.46 (inactive),-0.699,0.037 (inactive),-0.159,0.354,-0.445,-0.12
CCOC(=O)[C@H](Cc1ccccc1)NC(=O)OC1CC(CCC2CC(CC)=NO2)OC2(CCCC(COC(=O)NCCC(C)C)O2)C1 (stereo not given in full),1.19,-0.764 (inactive),0.595 (inactive),0.344 (inactive),1.44,1.11 (inactive),-0.147,0.322,-0.0258,-0.0721
CCN1C(=O)[C@H]2[C@H]3[C@H](O)[C@H](O)CC(=NNC(=O)OCc4ccc(OC)cc4)[C@@H]3CC[C@H]2C1=O,-0.235,-1.31 (inactive),-1.45 (inactive),-0.287 (inactive),0.0228,0.214 (inactive),0.241,0.51,-0.428,-0.113
CO[C@H]1COC(=O)CC=C[C@H](C)[C@@H](OC)COC(=O)[C@@H](C)NC(=O)CC=C[C@@H]1C,1.53,-1.02 (inactive),0.0386 (inactive),-1.67 (inactive),-1.92,-0.804 (inactive),-0.148,1.54,0.0946,-0.0727
O=C1[C@H]2[C@H]3[C@H](O)[C@H](O)CC(=NOCc4ccccc4)[C@@H]3CC[C@H]2C(=O)N1Cc1ccc2c(c1)OCO2,0.231,-0.559 (inactive),0.437 (inactive),-0.789 (inactive),0.664,1.1 (inactive),-0.17,0.297,0.428,0.0761
CCOC(=O)NN=C1C[C@@H](O)[C@@H](O)[C@@H]2[C@@H]3C(=O)N([C@@H](C)c4ccccc4)C(=O)[C@@H]3CC[C@@H]12,1.46,-0.707 (inactive),0.159 (inactive),-0.231 (inactive),-0.0284,0.667 (inactive),-0.113,0.797,0.954,0.143
O=C1[C@H]2[C@H]3[C@H](O)[C@H](O)CC(=NOC[C@@H](O)COCc4ccco4)[C@H]3CC[C@H]2C(=O)N1c1ccc(F)cc1F,-0.012,-3.68 (inactive),-1.99 (inactive),-1.97 (inactive),-0.701,-1.13 (inactive),-0.469,-0.349,-0.927,-0.165
COC(=O)[C@H](C)NC(=O)CCC1CC(OC(=O)NCCc2ccc(F)cc2)CC2(CCCC(COC(=O)NCc3cccc(C(F)(F)F)c3)O2)O1 (stereo not given in full),0.292,-0.207 (inactive),1.18 (inactive),0.52 (inactive),1.79,0.723 (inactive),-0.0668,1.01,0.581,-0.0647
CO[C@H]1COC(=O)CC=C[C@H](C)[C@@H](OC)COC(=O)[C@H](C)COC(=O)CC=C[C@@H]1C,0.765,0.395 (inactive),-0.425 (inactive),0.567 (inactive),-0.344,0.683 (inactive),-0.268,1.76,-0.292,-0.0439
CCOC(=O)CCN1C(=O)[C@H]2[C@H]3[C@H](O)[C@H](O)CC(=NNC(=O)OCc4ccccc4)[C@@H]3CC[C@H]2C1=O,1.05,-0.662 (inactive),0.279 (inactive),-0.598 (inactive),0.967,0.826 (inactive),-0.23,0.713,1.01,-0.0688
COC(=O)[C@@H]1CC[C@H](C)[C@@H](c2ccc(C)cc2)N1C(=O)c1ccc(C=NOCC[C@@H]2C=C[C@H](OC(C)=O)[C@@H](COC(C)=O)O2)cc1,0.903,1.09 (inactive),1.58 (inactive),1.81 (inactive),0.105,0.411 (inactive),-0.0736,0.647,0.792,-0.0397
CCOC(=O)NN=C1C[C@@H](O)[C@@H](O)[C@@H]2[C@@H]3C(=O)N(c4cccc(Oc5ccccc5)c4)C(=O)[C@@H]3CC[C@@H]12,-0.037,-0.73 (inactive),0.385 (inactive),-0.869 (inactive),1.26,0.205 (inactive),-0.335,0.918,-0.362,-0.163
COC(=O)NCC=Cc1nc(CCCO)co1,-0.227,0.084 (inactive),0.211 (inactive),0.214 (inactive),0.39,0.423 (inactive),-0.0139,0.501,0.903,0.0678
CO[C@H]1COC(=O)CCC[C@@H](C)[C@H](OC)COC(=O)[C@@H]2CCCN2C(=O)CC=C[C@@H]1C,1.53,-0.671 (inactive),0.044 (inactive),-0.986 (inactive),-1.77,-0.476 (inactive),-0.183,1.82,0.473,0.0869
CO[C@H]1COC(=O)[C@@H](C)COC(=O)[C@@H](OCc2ccccc2)C=C[C@@H]1C,0.0714,1.3 (inactive),-0.204 (inactive),1.03 (inactive),-0.424,0.075 (inactive),-0.357,0.172,-0.165,-0.0363
Cc1cc2c(c(=O)o1)[C@@H](O)[C@H]1O[C@H]1C2=O,0.798,0.112 (inactive),-0.0772 (inactive),0.233 (inactive),0.0376,-1 (inactive),-0.358,0.887,0.482,-0.12
CC(CCN1CCc2nc(-c3ccccc3)c(-c3ccccc3)cc2C1)=NOC[C@@H](O)[C@H]1O[C@@H]2OC(C)(C)O[C@@H]2[C@H]1O,1.53,-0.987 (inactive),-4.63 (inactive),-4.56 (inactive),1.78,1.23 (inactive),-0.342,0.449,0.41,-0.0409
COc1cccc([C@H]2Oc3ccc(OC)cc3C(=NOC[C@@H](O)[C@H]3O[C@@H]4OC(C)(C)O[C@@H]4[C@H]3O)[C@@H]2O)c1,0.775,-0.797 (inactive),-2.21 (inactive),-1.62 (inactive),0.347,0.932 (inactive),-0.0616,0.449,0.456,0.0746
O=C1CCCC=C1C(O)CCOC(c1ccccc1)(c1ccccc1)c1ccccc1 (stereo not given),-0.758,0.162 (inactive),-1.92 (inactive),1.55 (inactive),-0.626,-0.0634 (inactive),-0.186,0.547,0.103,-0.198
Cc1ccc(S(=O)(=O)NC(CCc2ccccc2)CC(=O)C(C)(C)C)cc1 (stereo not given),1.09,-1.18 (inactive),-1.76 (inactive),0.269 (inactive),0.69,0.361 (inactive),0.422,0.409,1.14,0.045
CC(CCN1CCCCc2nc(C)c(C)cc21)=NO[C@@H](C)c1cn([C@H](CO)Cc2ccccc2)nn1,1.03,0.725 (inactive),-0.0001 (inactive),0.17 (inactive),1.16,0.457 (inactive),-0.0383,0.377,0.474,0.0317
Cc1ccc(S(=O)(=O)n2c3ccccc3c3nnc(C(=O)c4ccccc4)nc32)cc1,-0.875,-0.232 (inactive),-0.683 (inactive),0.881 (inactive),-0.0929,0.878 (inactive),-0.122,0.0828,-0.467,0.0099
COCCNC(=O)OCC1CCCC2(CC(OC(=O)NCc3ccc4c(c3)OCO4)CC(CCC(=O)N[C@@H](C)C(=O)OC)O2)O1 (stereo not given in full),1.52,-0.05 (inactive),1.02 (inactive),-0.62 (inactive),1.55,-0.427 (inactive),-0.161,0.54,1.1,-0.0286
COC(=O)[C@@H]1CC[C@H](C)[C@@H](c2ccc(C)cc2)N1C(=O)c1ccc(C=NO[C@H](C)c2cn([C@@H]3COC[C@H]3O)nn2)cc1,1.12,0.524 (inactive),-0.0358 (inactive),0.726 (inactive),2.06,1.67 (inactive),-0.138,0.258,1.09,0.212
C#CCCCON=C1C[C@@H](O)[C@@H](O)[C@@H]2[C@@H]3C(=O)N(c4ccc(F)cc4F)C(=O)[C@@H]3CC[C@H]12,1.43,-0.989 (inactive),-1.41 (inactive),-1.5 (inactive),2.13,0.534 (inactive),-0.226,0.844,0.793,-0.0187
O=c1n(Cc2cc3c(cc2Cl)OCO3)c(=O)n2n1CC[C@@H]1C(=NOC[C@@H](O)COCc3ccco3)[C@H]3O[C@H]3[C@@H](O)[C@@H]12,0.101,1.52 (inactive),0.807 (inactive),1.24 (inactive),0.177,0.283 (inactive),-0.286,0.323,0.667,-0.0976

# Source: PubChem BioAssay
